# Assay outcomes: PubChem BioAssay, Sanford-Burnham Center for Chemical Genomics
# eIF4H FP inh = inhibitors of RNA binding by human eIF4H; Q15056; eIF4H fluorescence polarization binding assay; inhibition, % at 35 µM; 0.94% of 290,000 active;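 further: calls also rest on retests at 20 µM and on dose response follow-up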
# PHOSPHO1 inh = PHOSPHO1 (human) inhibition; inhibition, % at 13.3 µM; 1.1% of 290,000 active; Q8TCT1; recombinant PHOSPHO1, absorbance phosphatase assay; AID 1565; in the data active means inhibition above about 60%
# Target sequence (Q8TCT1 whole entry, looked up): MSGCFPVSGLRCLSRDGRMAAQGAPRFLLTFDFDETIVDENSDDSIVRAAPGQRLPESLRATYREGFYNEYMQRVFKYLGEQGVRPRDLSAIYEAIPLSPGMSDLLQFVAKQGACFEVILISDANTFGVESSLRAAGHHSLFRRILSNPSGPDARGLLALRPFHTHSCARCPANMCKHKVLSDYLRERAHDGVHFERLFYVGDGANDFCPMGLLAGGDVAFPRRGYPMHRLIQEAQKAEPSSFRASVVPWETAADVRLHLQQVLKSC
# PABP polyA inh = PABP-poly(A) binding inhibition. P11940. AID 2014. 1% of 290,000 active. inhibition, % at 35 µM. PABP-poly(A) RNA binding, fluorescence polarization;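 further: calls also rest on retests at 20 µM and on dose response follow-up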
# PABP1 MLLE inh = blocks PAM2 peptide binding to the PABP1 MLLE domain. P11940. GST-MLLE / FITC-PAM2 fluorescence polarization. inhibition, % at 20 µM. 0.36% of 360,000 active; in the data active means inhibition above about 35%, passing the limit was not always enough;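 further: plate controls were DMSO wells with GST-MLLE for no effect and wells lacking GST-MLLE protein for full effect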
# CRFR2-BP antag = CRF-BP/CRF-R2 complex antagonism; HEK293 CRF-R2/CRF-BP, CRF-induced calcium fluorescence; inhibition, % at 11.8 µM; 0.59% of 350,000 active; AID 588475;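 active means inhibition of the ligand-induced calcium signal above about 50% at the single tested concentration, limit read from the data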
# An asterisk follows results filed as active; u = inconclusive; x = not tested or not shown; + = active, no number. In the library only some 2.6% were active in any assay of this set; here they are far more common. Unless noted, how the calls were made is not given here.
SMILES,eIF4H FP inh,PHOSPHO1 inh,PABP polyA inh,PABP1 MLLE inh,CRFR2-BP antag
COC(=O)C1=C(O)/C(=C\c2ccc(OCC(=O)Nc3ccccc3OC)cc2)N=C1C,31,30,22,-2,2
Brc1ccccc1OCCN1CCCC1,x,x,x,9,2
CC(=O)Nc1ccc(C(=O)OCC(=O)N(C)C2CCCCC2)cc1,+,11,78,2,-6
Cc1ccc(-c2cc3c(nn2)-c2ccccc2C3=O)cc1,-7,24,1,12,-4
COc1ccccc1N1C(=N)S/C(=C\c2ccc(-c3ccccc3C(=O)O)o2)C1=O,59*,2,4,-89,-25
CC1(C(=O)Nc2ccc3c(c2)OCCO3)CCN1C(=O)c1cccc(F)c1 (centres undefined),x,x,x,0,x
C=CCCCCCCCCc1nc(SCC(=O)O)n[nH]1,-2,-8,-11,-13,-10
O=C(NNC(=S)NCc1ccco1)c1ccc(Cl)s1,2,103*,2,-13,7
Cc1nc(Cl)c(C#N)cc1-c1ccccc1,-8,36,0,-4,6
C[N+](C)(C)C/C=C1/COCO1,-1,90*,47,-112,-15
O=C(Nc1ccc(S(=O)(=O)Nc2nccs2)cc1)c1ccc(=O)[nH]c1,73,44,28*,-46,1
Fc1cccc(F)c1/C=N/NC(=S)Nc1cccnc1,-2,-46,5,22,-3
COc1ccccc1C(=O)N/N=C/c1ccc2c(c1)OCO2,-17,0,9,2,9
COc1cc(OC)c(CN2CCC(CO)(CCOc3ccccc3)CC2)c(OC)c1,1,64*,-8,-12,-12
OC[C@@H]1CN(Cc2ccccc2)C[C@H](n2cnc3c(NCc4ccncc4)ncnc32)O1,x,x,x,10,x
O=C(Nn1c(O)c(C=C2N=c3ccccc3=N2)sc1=S)c1ccccc1,27,86*,32,3,-21
CC(C)(CNC(=O)c1cc2ccccc2o1)N1CCOCC1,6,68*,6,-77,18
Clc1ccc(OCc2nnc3n2CCCCC3)c(Cl)c1,-4,36,5,7,4
Cn1c(SCC(=O)Nc2nncs2)nnc1C1CC1,90*,41,80*,-11,-9
O=C(O)C[C@H]1c2cc(C(F)(F)F)ccc2S(=O)(=O)N1C1CCN(Cc2ccccc2)CC1,x,x,x,-12,0
CCCCCCC(=O)Nc1nc(C)c(-c2csc(Nc3cc(OC)ccc3OC)n2)s1,1,77*,-3,-21,-18
COC(=O)/C=c1/s/c(=C(\C#N)C(=O)NCc2ccco2)n(-c2ccc(C)cc2)c1=O,101*,27,90*,-105,29
O=c1c2c3c(sc2nc2n1CCCCC2)CCCC3,-6,76*,4,25,-2
O=C1/C(=C/c2ccc(O)c([N+](=O)[O-])c2)SC(=S)N1Cc1ccccc1,u,21,76,-136,108*
N#Cc1ccsc1NC(=O)CN1C(=O)NC2(CCCCC2)C1=O,68,30,44*,-30,-5
SMILES,eIF4H FP inh,PHOSPHO1 inh,PABP polyA inh,PABP1 MLLE inh,CRFR2-BP antag
CC(=O)Nc1cc(-c2cccc(C(=O)N(C)C)c2)cn2c(-c3ccc(C(C)=O)cc3)cnc12,x,x,x,-18,x
O=S(=O)(c1ccccc1)c1nc(Nc2ccccc2N2CCOCC2)sc1Cl,10,79*,7,-11,25
COC(=O)C1=CN(Cc2ccc(OC)cc2)C=C(C(=O)OC)C1c1cccs1,-1,32,-7,17,111*
CCCNC(=O)CCCCn1c(=S)[nH]c2c([nH]c3ccc(OC)cc32)c1=O,-2,-42,6,-16,6
CC(C)c1ccc(O)c(=O)cc1,x,x,x,4,x
O=C(Nc1sc2c(c1C(=O)O)CCC2)C(=O)N1CCOCC1,86*,37,23*,11,-5
